Shown is part of a subset that was picked to be rich in hits.
Giardia killer = Giardia lamblia killing; Giardia lamblia trophozoite viability; activity change, % at 7.66 µM, hits read low; 0.15% of 340,000 active; AID 540267; in the data active = activity change below about -80%; inconclusive = between about -30% and that limit;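 also: parasites exposed to compound for two days anaerobically before the ATP read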
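Killing of trophozoites was scored by loss of ATP luminescence after a 48 hrs anaerobic exposure to compounds at 37 deg C, using 100 cells per well.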
a7 integrin act = activators of alpha7 integrin expression for muscular dystrophy | alpha7betagal myoblasts, beta-gal FDG fluorescence, 48 h | Potency, µM (series often up to 38.3 µM), usual class: activators | 0.064% of 350,000 active | AID 624291; also: nearly all actives have a fitted effect of over 60% in size
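Alpha7betagal+/- myoblasts (passage 13) were plated 16-24 hr, then exposed to compounds (1:260 dilution of DMSO stock) for 48 hours at 37C. After MPER lysis, β-galactosidase reporter activity was read as FDG fluorescence (ex 480/em 540) after 30 minutes.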
ERG Ets-DNA blk = ERG Ets/DNA interaction inhibition; P11308; fluorescence polarization, His-ERG Ets domain / labelled DNA; Potency, µM (series often up to 76.9 µM), hits mostly inhibitors; 0.028% of 370,000 active; AID 624246; active = well fitted inhibition curve with a large enough effect in the polarisation, with a control signal flat; inconclusive = small, poorly fitted or top-dose-only effect, or effect the other way, or a change in a side signal; inactive = no such curve, though single readings can be large or run the other way; the % refers to the polarisation;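 also: polarization taken with two DNA probes labelled with fluorescein and Texas red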
Target sequence (P11308 whole entry, looked up, the tested form may be a part): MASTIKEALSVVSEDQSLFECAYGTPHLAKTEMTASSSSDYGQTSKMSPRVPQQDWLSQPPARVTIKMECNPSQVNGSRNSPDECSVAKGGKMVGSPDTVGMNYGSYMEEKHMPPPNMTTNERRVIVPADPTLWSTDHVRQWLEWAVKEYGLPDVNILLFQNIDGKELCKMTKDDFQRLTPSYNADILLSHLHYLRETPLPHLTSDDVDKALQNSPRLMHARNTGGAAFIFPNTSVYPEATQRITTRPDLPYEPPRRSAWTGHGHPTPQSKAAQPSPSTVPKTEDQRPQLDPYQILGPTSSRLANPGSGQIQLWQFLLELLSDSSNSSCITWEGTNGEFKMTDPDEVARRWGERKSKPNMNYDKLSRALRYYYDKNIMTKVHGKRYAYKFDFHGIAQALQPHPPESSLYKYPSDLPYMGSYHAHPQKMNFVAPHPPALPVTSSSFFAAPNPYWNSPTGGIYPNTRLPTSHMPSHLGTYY
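His-tagged ERG Ets domain (1 uM in the protein solution; 300mM KCl, 50mM Tris-HCl, 1mM EDTA, 1mM DTT, pH 7.5) received compound, then a probe mix of 5 nM fluorescein-DNA and 100nM Texas-615-DNA. Fluorescence polarization was read for both dyes.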
VP16 counter = Gal4-VP16 reporter inhibition counter-screen | Drosophila S2 Gal4-VP16 UAS-luciferase, luminescence, 20 h | Potency, µM (top dose mostly 53.6 µM), most hits filed as inhibitors | 3.5% of 310,000 active | AID 2546;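 also: Gal4-VP16 expression switched on by copper sulfate through the metallothionein promoter; nearly all actives have a fitted effect of over 50% in size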
RORg inh = ROR gamma (mouse) transcription inhibition; P51450; Drosophila S2 Gal4-RORgamma UAS-luciferase reporter, 20 h; Potency, µM (doses to about 53.6 µM), hits mostly inhibitors; 5.4% of 310,000 active; also: nearly all actives have a fitted effect of over 60% in size
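Stably transfected Drosophila Schneider cells are the test system, with ROR gamma fused to Gal4 and luciferase under UAS control; luminescence is read after 20 hr of 700 uM copper sulfate induction at ambient temperature.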
Of the large screens only hits and unclear results are named; the others gave an inactive call; ! = a repeat was not active. Unless noted, calls follow the shape of the dose curve; as a rule, active = well fitted curve in the direction sought with a large enough effect; inconclusive = small, poorly fitted or top-dose-only effect, or another doubt; inactive = no such curve, though single readings can be large; an effect the other way counts as inactive or inconclusive.

CC(C)c1ccc(CNC(=O)C(=O)Nc2nccs2)cc1	none
Cc1ccc(CNC(=O)C2CCN(S(=O)(=O)c3cn(C)cn3)CC2)cc1	none (no result: Giardia killer, a7 integrin act, VP16 counter, RORg inh)
CCc1ccc(NCc2cc3ccc(OC)cc3n(CC(=O)Nc3c(C)cc(C)cc3C)c2=O)cc1	none (no result: Giardia killer, a7 integrin act, VP16 counter, RORg inh)
Cc1cccc(NC(=S)NC2CCCCC2)n1	VP16 counter 4.5µM, RORg inh 1µM
COc1ccc(-c2n[nH]c(C)c2-c2cnn(-c3ccccc3)c2)c(O)c1C	VP16 counter inconclusive, RORg inh 11µM
C=CCN(c1ccccc1)S(=O)(=O)c1cccc(C(=O)NC2CCN(Cc3ccccc3)CC2)c1	none (no result: VP16 counter, RORg inh)
CNC(=O)c1[nH]cnc1C(=O)N[C@@H](Cc1ccccc1)C(=O)OCc1ccccc1	VP16 counter inconclusive, RORg inh 18µM
CC[C@H](C)[C@H](NC(=O)[C@H](CC(=O)O)NC(=O)[C@H](CC(C)C)NC(=O)[C@H](Cc1cnc[nH]1)NC(=O)[C@H](C)NC(=O)[C@H](Cc1ccccc1)NC(=O)[C@H](Cc1ccc(O)cc1)NC(=O)[C@@H](NC(=O)[C@H](C)NC(=O)[C@H](CCC(=O)O)NC(=O)[C@H](CCC(=O)O)NC(=O)[C@H](CC(=O)O)NC(=O)CCC(=O)O)C(C)C)C(=O)N[C@H](C(=O)N[C@@H](Cc1c[nH]c2ccccc12)C(=O)O)[C@@H](C)CC	none (no result: Giardia killer, a7 integrin act, ERG Ets-DNA blk)
COc1ccc(N2CCN(C(=S)Nc3ccc(C)cc3)CC2)cc1	RORg inh 10µM
CCOc1ccccc1NC(=O)CSc1ncc2c(n1)-c1ccccc1N(CC)S2(=O)=O	none (no result: Giardia killer, a7 integrin act, VP16 counter, RORg inh)
Cc1ccsc1CN(C)CC(=O)N(C)CC(=O)Nc1c(Cl)cccc1Cl	none (no result: Giardia killer, ERG Ets-DNA blk, VP16 counter, RORg inh)
COCCN(C(=O)COC(=O)/C=C/c1cccc(C(F)(F)F)c1)c1c(N)n(CC(C)C)c(=O)[nH]c1=O	none (no result: VP16 counter, RORg inh)
Cn1/c(=N/N=C/c2ccccn2)sc2ccccc21	VP16 counter inconclusive, RORg inh 10µM
Cc1cc(-c2ccccc2)nc(N/N=C/c2ccccc2F)n1	VP16 counter 18µM, RORg inh inconclusive
Cc1cc(C)n(-c2nc(NC(C)C)nc(NC(C)C)n2)n1	VP16 counter 2.51µM, RORg inh 0.562µM
CC1CCC(C(C)C)C(OC(=O)COC(=O)c2ccc(N)cc2)C1 (centres undefined)	VP16 counter 15.8µM
CCCCCc1ccc(C)cc1O	VP16 counter inconclusive (no result: Giardia killer, a7 integrin act, ERG Ets-DNA blk)
Cc1c(C)n(C)c2ccc(C(=O)NCCc3ccc(Cl)cc3)cc12	none (no result: Giardia killer, a7 integrin act, VP16 counter, RORg inh)
CCSc1nnc(NC(=O)c2nc(S(=O)(=O)Cc3ccc(F)cc3)ncc2Cl)s1	VP16 counter 11.2µM, RORg inh inconclusive
CCOc1ccc(-n2cc(-c3ccccc3)c3c(=S)nc[nH]c32)cc1	VP16 counter 1.12µM, RORg inh 1µM
O=C(C1CCN(S(=O)(=O)c2ccccc2)CC1)N1CCC1	none (no result: VP16 counter, RORg inh)
N#Cc1ccccc1NC(=S)Nc1ccc(F)cc1	VP16 counter 20µM, RORg inh 18µM
CN(C)c1ccc(CNC(=O)CN2CCSc3ccc(S(=O)(=O)N(C)C)cc32)cc1	none (no result: Giardia killer, a7 integrin act, VP16 counter, RORg inh)
O=C(COC(=O)c1n[nH]c2ccccc12)Nc1cccc(S(=O)(=O)N2CCOCC2)c1	RORg inh inconclusive
Cc1nc(SC2CC(=O)N(c3ccccc3)C2=O)n[nH]1 (centres undefined)	VP16 counter 4.5µM, RORg inh 4.5µM
COCCNC(=S)N(CCc1c(C)[nH]c2ccc(C)cc12)Cc1ccco1	RORg inh 11µM
CCN(CC)S(=O)(=O)c1cc(-c2nnc(Nc3ccc(OC)c(C(N)=O)c3)c3ccccc23)ccc1C	none (no result: Giardia killer, a7 integrin act, VP16 counter, RORg inh)
COc1ccc(-n2c(COc3ccc(C)cc3)nnc2SCC(N)=O)cc1	RORg inh 11.2µM
Cc1nc2cnc(N3CCOCC3)nc2n(Cc2ccc(F)cc2)c1=O	none (no result: Giardia killer, a7 integrin act, ERG Ets-DNA blk)
COc1ccc2c(c1)Cc1sc(NC(=O)c3ccco3)nc1-2	VP16 counter inconclusive
CCn1c(SC(C)C)nnc1-c1cc(-c2ccccc2)sc1N	VP16 counter 7.1µM, RORg inh 6.3µM
S=c1[nH]nc(COc2ccccc2)n1/N=C/C(Cl)=C/c1ccccc1	VP16 counter inconclusive, RORg inh 7.94µM
Cc1c(NC(=O)c2ccc(-c3ccccc3)cc2)cccc1C(=O)O	a7 integrin act inconclusive, VP16 counter inconclusive, RORg inh 10µM
Cc1ccc(S(=O)(=O)Cn2nnnc2C(CC(C)C)N2CCN(C)CC2)cc1 (centres undefined)	none
O=C(O)c1cccc(NC(=O)c2cn(-c3ccccc3)nc2-c2cc3ccccc3o2)c1	RORg inh inconclusive
CCn1c(-c2cc3c(C(F)(F)F)nn(C)c3s2)n[nH]c1=S	RORg inh inconclusive
O=C(/C=C\c1ccco1)NC(=S)Nc1ccccc1O	VP16 counter inconclusive, RORg inh 22µM
C/C=C\C1=C(CO)C(=O)C2O[C@]2(CC=C(C)C)C1=O (some centres undefined)	none (no result: Giardia killer, a7 integrin act, ERG Ets-DNA blk)
